FBW7 activator = activators of human E3 ligase FBW7 | Q969H0 | AlphaScreen FBW7–phospho-cyclin E peptide binding, activator screen | normalized activity (activation), % at 26.1 µM | hit rate 0.13% among 650,000 | AID 1259310; in the data active means normalized activity above about 1.9%;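 further: purified mutant Fbw7 with reduced substrate affinity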
TEAD-YAP inh = TEAD-YAP interaction inhibition | HEK-TIYL cells, TEAD-Gal4/YAP UAS-luciferase luminescence | inhibition, % at 9.12 µM | hit rate 1.4% among 640,000 | AID 1259422; in the data active means inhibition above about 32%;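 further: 0% = median of test compound wells and 100% = reference inhibitor wells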
GPR151 activ = activates the human receptor GPR151; Q8TDV0; PathHunter beta-arrestin GPR151 cells, luminescence; activation, % at 11.2 µM; hit rate 1% among 650,000; in the data active means activation above about 4.9%;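 further: 0% = median of compound wells and 100% = cells with positive control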
MITF inh = blocks human microphthalmia-associated transcription factor; hit rate 0.91% among 650,000; O75030; AlphaScreen MITF homodimerization, bead proximity signal; inhibition, % at 2.6 µM; in the data active means inhibition above about 50%;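 further: 0% = vehicle wells with protein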
Target sequence (O75030 whole entry, looked up): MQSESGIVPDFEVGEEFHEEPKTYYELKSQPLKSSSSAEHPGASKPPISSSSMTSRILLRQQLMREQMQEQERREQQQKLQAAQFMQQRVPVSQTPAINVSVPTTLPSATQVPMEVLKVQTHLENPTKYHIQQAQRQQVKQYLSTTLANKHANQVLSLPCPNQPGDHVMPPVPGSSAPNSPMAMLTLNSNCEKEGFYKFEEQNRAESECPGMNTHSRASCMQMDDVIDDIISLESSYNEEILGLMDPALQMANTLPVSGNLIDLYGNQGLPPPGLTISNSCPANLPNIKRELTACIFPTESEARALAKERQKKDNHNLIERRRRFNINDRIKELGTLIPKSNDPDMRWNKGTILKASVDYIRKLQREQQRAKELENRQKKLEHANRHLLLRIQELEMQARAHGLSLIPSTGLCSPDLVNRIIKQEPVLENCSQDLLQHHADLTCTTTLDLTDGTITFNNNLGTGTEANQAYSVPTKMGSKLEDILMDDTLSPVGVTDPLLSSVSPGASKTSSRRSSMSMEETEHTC
* marks the source's active call; other numbers are inactive results. Hits are enriched below; roughly 3.4% of the tested compounds scored in any of these assays.

SMILES	FBW7 activator	TEAD-YAP inh	GPR151 activ	MITF inh
CCOC(=O)c1cc2c(=O)n3ccccc3nc2n(CCOC)c1=NC(=O)C(C)(C)C	0	1	2	-1
CC(=O)Nc1ccc(Nc2nc(Nc3ccc(-n4ccnc4)cc3)nc3c2ncn3-c2ccccc2)cc1	0	52*	2	10
O=C(CCNS(=O)(=O)c1ccc(Cl)cc1)Nc1ccc(Cl)cc1	0	3	1	-4
COC(=O)C1=CN(Cc2ccc(OC)c(OC)c2)C=C(C(=O)OC)C1c1ccccc1Cl	0	-10	0	-11
Cc1c(Cl)cccc1NC(=O)c1cc(S(=O)(=O)NCc2ccco2)ccc1F	2.0*	3	-7	15
COc1cc(C)c(NC(=O)Cn2cc(C(C)=O)c3ccccc32)cc1C	0	22	-1	9
COc1ccc(Nc2nc(-c3c(C)nc4ccccn34)cs2)cc1	0	62*	1	0
COc1ccc(N(C)S(=O)(=O)c2ccc3c(c2)oc(=O)n3C)cc1	0	3	1	20
O=C(c1cc(-c2ccc(O)cc2)on1)N1CCCCCC1	0	50*	-1	6
Cc1cccc(Cc2cnc(NC(=O)CCc3ccc(C)o3)s2)c1	0	32*	0	14
O=C(CCn1nnc2ccccc21)N/N=C\c1cc([N+](=O)[O-])ccc1O	0	10	1	42
COc1ccc2c(c1)CC(c1nc3ncc(-c4ccnc(N)n4)cc3[nH]1)CO2 (stereo not given)	0	22	-1	18
Cc1ccc(-c2nn(-c3ccccc3)cc2C2CC(c3ccc(F)cc3)=NN2c2ccccc2)o1 (stereo not given)	0	-13	2	3
CC(C)c1ccc(N/C=C/C(=O)c2ccco2)cc1	0	78*	-1	-20
Cc1cc(C)n(CCNc2nncc(-c3ccc4ccccc4c3)n2)n1	0	12	0	5
COc1ccc2c(c1)CCc1c(C(=O)Nc3cccc(C(C)=O)c3)noc1-2	0	-15	0	-2
COc1ccccc1Cn1c(N)c(C#N)c2nc3ccccc3nc21	0	-11	3	0
CCC(=O)NC(c1ccc(OC)c(OC)c1)c1cc(Cl)c2cccnc2c1O (stereo not given)	0	46*	0	28
CN(C)S(=O)(=O)c1cccs1	0	-10	-2	6
CN1CCN(C(CNS(=O)(=O)c2cccc(F)c2)c2ccc3c(c2)CCN3C)CC1 (stereo not given)	0	7	1	59*
Fc1ccc(NC(=S)NCc2ccc3c(c2)OCO3)c(F)c1	0	-2	2	-5
COc1ccc(-c2cn3cc(C)ccc3n2)cc1F	0	68*	-6	1
COc1ccc(N=Cc2c(O)n(-c3cccc(OC)c3)c(=O)[nH]c2=O)cc1	0	-8	-1	76*
CCCCCCn1c(NCCO)nc2c1c(=O)[nH]c(=O)n2C	0	5	1	-24
Fc1ccccc1-c1cnn2c(NCCc3cccnc3)ccnc12	0	91*	-2	-5
SMILES	FBW7 activator	TEAD-YAP inh	GPR151 activ	MITF inh
COC(=O)c1ccc2c(=O)n(-c3ccccc3N)c(=S)[nH]c2c1	0	7	0	-3
CC(=O)Nc1cc(OC(C)=O)c2nonc2c1OC(C)=O	-2	99*	-5	39
Cc1cccc(C)c1NC(=O)CSC1=C(C#N)C(c2ccco2)C2=C(CCCC2=O)N1 (stereo not given)	0	9	-1	14
O=C(CCCc1ccccc1)Nc1ccccc1	0	-60	0	12
CCN(CC)CCNc1c2c(nc3nnnn13)CCCC2	0	3	0	11
COc1cc(NC(=O)c2cccc(-n3cc(Nc4nnnn4-c4ccccc4)cn3)c2)ccc1N1CCOCC1	0	32*	-1	2
CC(=O)Nc1ccc(-c2nc3cc(NC(C)=O)ccc3o2)cc1	0	-77	2	-13
O=C(O)CCc1ccc(-c2ccc(Br)cc2)o1	0	-4	-2	56*
O=S(=O)(NCCCN1CCOCC1)c1ccc(Cl)cc1	0	-4	2	-16
CC(=O)c1ccc(NC(=O)COC(=O)Cc2c[nH]c3ccccc23)cc1	0	10	0	6
COc1cc(Nc2nc(Nc3ncccn3)nc3c2ncn3-c2ccsc2)cc(OC)c1OC	0	10	2	3
COCCNC(=S)Nc1ccccc1C(F)(F)F	0	11	2	7
O=C1NC(=O)N(c2ccccc2)C(=O)/C1=C\c1ccc(I)o1	0	-3	1	74*
Cc1csc(NC2OC(=O)c3ccccc32)n1 (stereo not given)	0	-6	0	17
CCC(=O)NNC(=O)CSc1nc2cc3c(cc2cc1CC)OCCO3	0	-7	-1	-2
Nc1nc(N2CCOCC2)nc2c1ncn2-c1ccsc1	1	42*	2	5
O=[N+]([O-])c1ccc(N2CCCCC2)cc1N1CCc2ccccc2C1	0	9	1	10
Cc1cc(NCCc2ccc(O)cc2)nc(-c2c(C)noc2C)n1	0	1	-1	12
CCN1C(=O)CC(C(=O)Nc2ccc(C(=O)O)cc2)SC1=Nc1ccc(Cl)cc1 (stereo not given)	0	0	-1	13
Oc1ccc(Br)cc1/C=N/NC(=S)Nc1cccnc1	-1	12	0	57*
CCc1n[nH]c(=S)n1/N=C/c1ccc(F)cc1	0	-9	-1	4
CC(CCCC(C)(C)O)Nc1nc2nonc2nc1N(C)C (stereo not given)	0	4	0	0
Cc1ccccc1C(=O)NC(C)c1nnc2n1CCN(Cc1ccccc1F)CC2 (stereo not given)	0	3	-1	6
COc1ccc(CCNc2cc(C)nc(Oc3ccccc3)n2)cc1	0	35*	3	19
COc1ccc(OCCOCCNC(C)(C)C)cc1	0	-6	0	28
COc1cc(/C=C(\C#N)C(=O)Nc2ccc(O)cc2)cc(Cl)c1O	0	54*	0	3
O=C(Nc1ccccc1)c1oc2ccccc2c1NC(=O)C1CCCC1	0	11	3	6

Compound activity: PubChem BioAssay, The Scripps Research Institute Molecular Screening Center
